ATG4B inh = blocks human ATG4B protease cleavage of LC3 substrate; AID 504462; 340,000 tested, 0.51% active; inhibition, % at 8.33 µM; ATG4B cleavage of LC3-PLA2, NBD-HPC fluorescence, 1 h; in the data active = inhibition above about 40%
M1 antag = antagonists of human M1 muscarinic receptor. 360,000 tested, 1.3% active. AID 588852. P11229. inhibition, % at 3 µM. CHO-K1 hM1, Fluo-8 calcium fluorescence, ACh EC80 antagonist;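 active = percent inhibition above its own plate's cutoff, namely the mean of that plate's compound wells plus 3 SD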;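 note: peak over basal fluorescence ratio during 140 s after agonist addition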
Target sequence (P11229 whole entry, looked up): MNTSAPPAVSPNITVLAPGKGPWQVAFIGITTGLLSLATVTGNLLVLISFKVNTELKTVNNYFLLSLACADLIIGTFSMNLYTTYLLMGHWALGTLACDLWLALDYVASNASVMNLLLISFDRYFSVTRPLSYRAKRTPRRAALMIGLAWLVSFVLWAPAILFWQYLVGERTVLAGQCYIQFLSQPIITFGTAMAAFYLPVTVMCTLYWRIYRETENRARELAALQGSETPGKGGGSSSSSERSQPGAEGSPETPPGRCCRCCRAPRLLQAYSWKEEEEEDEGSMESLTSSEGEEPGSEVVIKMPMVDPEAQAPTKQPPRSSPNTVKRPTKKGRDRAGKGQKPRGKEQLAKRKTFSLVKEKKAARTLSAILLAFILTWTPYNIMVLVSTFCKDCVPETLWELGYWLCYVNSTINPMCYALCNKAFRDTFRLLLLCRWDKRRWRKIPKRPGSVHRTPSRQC
M1 ag = human M1 muscarinic receptor agonism | P11229 | CHO-K1 hM1, Fluo-8 calcium fluorescence, agonist mode; 0% DMSO, 100% acetylcholine EC100 | activation, % at 3 µM | 360,000 tested, 0.33% active | AID 588814;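 active = activation above the run's mean compound activation plus 3 SD, cut at about 16% in these data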;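 note: peak over basal fluorescence ratio within a 140 s kinetic read after compound addition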
CHRM1 PAM = positive allosteric modulators of human M1 muscarinic receptor; P11229; CHO-K1 hM1, Fluo-8 calcium fluorescence, ACh EC20; 0% = ACh EC20, 100% = maximal ACh; activation, % at 3 µM; 360,000 tested, 0.088% active; AID 588819; in the data active = activation above about 19%, passing the limit was not always enough
Myeloid diff MLP = myeloid differentiation induction. calls only at 10 µM. 360,000 tested, 1% active. ER-HoxA9 myeloid progenitors, lysozyme-GFP differentiation, flow cytometry;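 active = normalized GFP-positive differentiation at or above the plate's own cutoff, the solvent-only control mean plus 3 SD; inconclusive = no clear call, values can overlap the other calls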;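 note: cells exposed to compound for four days before flow analysis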
SKN-1 block = blocks SKN-1 activity in C. elegans; inhibition, % at 21.8 µM; C. elegans VP596 Pgst-4::GFP/RFP ratio, acrylamide-induced, 24 h; 360,000 tested, 0.49% active; AID 624304;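 active = interference check ratio from 0.5 to 1.5 plus GFP to RFP signal ratio inhibition reaching or exceeding a fixed threshold, cut at about 30% in these data, passing the limit was not always enough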
Numbers stand for hits; i = inactive; ? = inconclusive; nt = not tested or not shown; + = active, no number; ! = repeats disagree. In the library only some 3.5% were active in any assay of this set; here they are far more common.

SMILES | ATG4B inh | M1 antag | M1 ag | CHRM1 PAM | Myeloid diff MLP | SKN-1 block
CCCCCCS(=O)[C@H]1CS(=O)(=O)C[C@@H]1S(=O)CCCCCC (stereo partly drawn) | i | 19 | i | i | i | i
Cn1c(-c2ccc(Cl)nc2)nc2ccccc21 | i | i | i | i | i | i
Cc1ccccc1N1CCN(CCN2C(=O)CC(=C3c4ccccc4-c4ccccc43)C2=O)CC1 | i | i | i | i | i | i
Cc1oc(C)c2c(=O)ccc3c(c12)OC(N)=C(C#N)C3c1ccccc1Cl (stereo not drawn) | i | i | i | i | + | i
CCOC(=O)c1cccc(N/C=C/C(=O)c2ccc(OC)c(OC)c2)c1 | i | 29.0 | i | i | i | i
CN1CCS/C1=C/C=C1\SC(=S)N(CC(=O)O)C1=O | i | i | 16 | i | i | i
Clc1ccc2nc(-c3cccc(Br)c3)c(Cc3ccsc3)n2c1 | nt | i | i | i | i | i
Fc1ccc(-c2nnc3ccc(N4CCCC4)nn23)cc1 | i | 102 | i | i | i | i
O=C(C=Cc1ccccc1)CC(c1ccccc1)N1CCOCC1 (stereo not drawn) | i | i | i | i | i | 83
COC(=O)c1ccc(NC(=O)CSCc2ccccc2)cc1 | i | i | i | i | i | i
COc1ccccc1N1N=C(c2ccc([N+](=O)[O-])cc2)CC1c1ccccc1 (stereo not drawn) | i | i | i | i | + | i
COc1cc(/C(C)=N/NC(=O)c2ccc(CSc3nncn3C)cc2)cc(OC)c1OC | i | i | i | i | i | i
CC(=O)Nc1ccc(C(=O)N/N=C/c2cc(Br)cc(Br)c2O)cc1 | i | i | i | i | i | i
COc1ccc(-c2cn(Cc3ccc(C(N)=O)cc3)c(-c3ccncc3)n2)cc1 | i | i | i | i | i | i
COc1ccc(OC)c(C(=O)C2COC(=O)C2)c1 (stereo not drawn) | i | i | i | i | i | 37
COc1ccc(/C=C\C(=O)O[C@@H]2C(O)C(O[C@@H]3OC(C)[C@H](O[C@@H]4OCC(O[C@H]5O[C@H](CO)[C@@H](O)C(O)C5O)C(O)C4O)C(O)C3O)[C@H](OC(=O)[C@]34CCC(C)(C)C[C@@H]3C3=CCC5[C@@]6(C)CC(O)C(O[C@@H]7OC(CO)C(O)[C@H](O)[C@H]7O)[C@@](C)(C(=O)O)C6CC[C@@]5(C)[C@]3(CO)CC4)O[C@H]2C)cc1 (stereo partly drawn) | i | 85 | 95 | i | i | i
O=c1nc(-c2ccccc2)c2cc(SC(F)F)ccc2[nH]1 | i | i | i | 28.3 | i | i
CCOC(=O)C1=C(CSc2nc(-c3ccccc3)ccc2C#N)OC(N)=C(C#N)C1c1ccccc1 (stereo not drawn) | i | i | i | i | + | 37
CC(C)(C)c1ccc(C(=O)N2CCC2(C)C(=O)Nc2cccc3ncccc23)cc1 (stereo not drawn) | nt | i | i | i | i | i
Cc1cccc(C(=O)NC(=S)NNC(=O)c2ccc(Cl)cc2)c1 | i | 36.9 | 93.2 | i | i | i
Oc1nc(Nc2ccc(F)cc2)sc1/C=C1\C=Nc2ccccc21 | i | i | i | i | i | i
COc1ccc(NC(=O)CNC(=O)c2ccc([N+](=O)[O-])cc2)cc1 | i | i | i | i | i | i
CC(=O)c1ccc(N2CCN(c3ccccc3O)CC2)c([N+](=O)[O-])c1 | i | 37.0 | i | i | i | i
Cn1c(SCc2ccc([N+](=O)[O-])cc2)nnc1-c1ccncc1 | i | i | i | i | i | i
Cc1ccc2c(c1)nnn2C1CCN(CC(=O)N(c2ccccc2)c2ccccc2)CC1 | i | 34 | i | i | i | i
SMILES | ATG4B inh | M1 antag | M1 ag | CHRM1 PAM | Myeloid diff MLP | SKN-1 block
O=C1CCC([N+](=O)[O-])C(c2cccc([N+](=O)[O-])c2)N1 (stereo not drawn) | i | i | i | i | i | i
O=C(Nc1ccccn1)c1ccccc1 | i | i | i | i | i | i
C[C@@H](C(=O)N=c1sc2ccccc2n1C)N1C(=O)C2CC=CCC2C1=O (stereo partly drawn) | i | i | i | i | i | i
CCN1CCN(c2nc(-c3ccc(F)cc3)cc(=O)[nH]2)CC1 | i | i | i | i | i | i
COc1ccc(C(c2sc3nc(C)nn3c2O)N2CCN(CCO)CC2)cc1OC (stereo not drawn) | i | i | i | i | + | i
Cc1cc(Cn2nnc3ccccc32)c(O)c(C(C)(C)C)c1 | i | i | i | i | i | i
OC(C#Cc1ccccc1)(c1ccccc1)c1ccccc1 | i | i | i | i | i | i
CC(NC(=O)CCl)c1ccccc1Br (stereo not drawn) | i | i | i | i | i | i
Cc1ccc(S(=O)(=O)CCC(=O)OCc2nnc(-c3ccccc3Br)o2)cc1 | i | i | i | i | i | i
Cc1nc2nc(C)n(CCN3CCOCC3)c(=O)c2c(-c2cccc([N+](=O)[O-])c2)c1C(=O)CCCCCCCCCCN1CCC(c2ccccc2)(c2ccccc2)CC1 | i | 100 | i | i | nt | i
CCOC(=O)CCNC(=O)N1CCCC(N(C)CCc2ccccc2)C1 (stereo not drawn) | i | i | i | i | i | i
COc1cc(C2C(C(=O)/C=C/c3ccccc3)=C(O)C(=O)N2c2ccccn2)ccc1O (stereo not drawn) | i | i | i | i | i | i
Cc1cc(Br)ccc1NC(=O)CN(C)C(=O)c1ccccc1OCc1c(C)noc1C | nt | i | i | i | i | i
CCc1nc2ccc(C(=O)N(C)CCCN(C)C)cn2c1N(C)CCCc1ccccc1 | nt | 32 | i | i | i | i
CCOC(=O)c1c(NC(=O)C(C)N2CCN(C(=O)c3ccco3)CC2)sc2c1CCCC2 (stereo not drawn) | i | 37.3 | 19.8 | i | i | i
Cc1ccc(C(=O)c2cc([N+](=O)[O-])ccc2N2CCN(C)CC2)cc1 | i | i | i | i | i | i
CC1=CC(C)(C)n2c(O)c(N=NC(N)=S)c3c(C)ccc1c32 | i | i | i | i | + | i
O=C(NC(c1cccnc1)C(F)(F)F)c1cc(COc2ccc3c(c2)CCCC3)on1 (stereo not drawn) | i | 42.3 | i | i | ? | i
O=C(/C=C/c1ccc(Cl)cc1Cl)NC(=S)Nc1ccccn1 | i | i | i | i | i | 38
Oc1ccc(N=Nc2n[nH]c(-c3ccccc3)n2)cc1 | i | i | i | i | i | i
Cc1ccc2cc(C#N)c(SCC(=O)N3CCCc4ccccc43)nc2c1C | i | i | i | i | nt | i
Cc1c(Br)cnn1C(C)C(=O)N1CCN(c2ccccc2F)CC1 (stereo not drawn) | i | i | i | i | i | i
CCc1nc2ccc(C(=O)Nc3cccc(OC)c3)cn2c1N(C)CCCc1ccccc1 | nt | i | i | i | i | i
C=C[C@@H]1c2ccccc2N(S(=O)(=O)c2ccc(C)cc2)[C@H](c2ccc(OC(C)=O)cc2)C1(C#N)C#N | i | i | i | i | i | i
COc1cc(NC(=S)NC2CC(C)(C)NC(C)(C)C2)c(OC)cc1Cl | i | i | 36 | i | i | i
CN(C)c1nc(SCc2ccccc2Cl)nc2c1CCCC2 | i | i | i | i | i | 31
C/C(CC(=O)Nc1ccccc1C#N)=N\NC(=O)c1ccncc1 | i | i | i | i | i | i
O=C(COc1ccc(F)cc1Cl)Nc1ccccc1C(=O)N1CCCCC1 | i | i | i | i | i | i
